Reference: PubChem BioAssay AID1813 (Broad Institute, 2009)
Among all 300,000 compounds or so, about 2,500 (0.83%) were called active. The entries come from a sample that favours actives as a whole. A number with no mark means an inactive call. No stated cut-off is given here; in the data, active means inhibition above about 60%; inconclusive means no clear call, values can overlap the other calls; inactive means below that.

test: 5' untranslated region of α-synuclein, MLPCN primary screen (AID 1813); conditions: alpha-synuclein 5'UTR reporter, inhibitor activity; active compounds read high; tested at 7.5 µM;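 further: H4 neuroglioblastoma cells stably carrying SNCA 5'UTR luciferase fusion; 0% = DMSO wells and 100% = positive control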

Compound	inhibition
CC12CCC(C(=O)N(NC(=O)c3ccccc3O)C1=O)C2(C)C (stereo not given)	67.6% (active)
O=C1c2ccccc2C(=O)N1Cc1cc(-c2ccccc2Cl)no1	15.2%
CC(=O)c1ccc(S(=O)(=O)N2CCN(C(=O)/C=C/c3ccc4ccccc4n3)CC2)cc1	62.4% (active)
COc1ccccc1/C=N/Nc1nc(C)c(C(C)=O)s1	-154%
Nc1cc(N2CCCCCC2)c2nonc2c1[N+](=O)[O-]	11%
COC(=O)c1sc(NC(=O)c2ccc(OC)cc2OC)nc1C	101% (active)
CC(CNS(=O)(=O)c1ccc(Br)cc1)CN(C)C (stereo not given)	22%
Cc1cccc(OCC(=O)NCCCNC(=O)c2ccccn2)c1	8.27%
CCN(CC)c1ccc(/C=N/NC(=O)CNC(=O)c2cccnc2)cc1	5.51%
CN(CC(=O)NCc1ccncc1)S(=O)(=O)c1ccc(Br)cc1	-15.9%
CCOC(=O)C1=C(c2ccc(OC)cc2)C(=O)c2ccccc2C1=O	-17.2%
COc1ccc(C(=O)C2CCCN(S(=O)(=O)c3cccc(C)c3)C2)c(C)c1 (stereo not given)	-3.32%
COc1ccc2c(c1)CCNC2Cc1ccc(OC)c(O)c1 (stereo not given)	11.8%
COc1cc(SC)ccc1C(=O)Nc1nc(C)cs1	96.2% (active)
Cc1ccc2nc(-c3ccncc3)cc(C(=O)Nc3ccncc3)c2c1	5.38%
O=C(CCCO)N/N=C/c1cc(Br)ccc1O	-18.4%
CCc1nc2ccccc2c(C(=O)OC2CCCCC2=O)c1C (stereo not given)	8.85%
COc1ccc(NC(=O)C(C)SCc2ccccc2)cc1 (stereo not given)	-18.2%
CCN(CC(=O)Nc1c(F)cccc1F)C(=O)c1ccc(S(=O)(=O)N2CCCCC2)cc1	6.51%
Cc1oc(-c2ccccc2Cl)[n+]([O-])c1C	34.1%
O=C(NCc1cccnc1)C12CC3CC(CC(C3)C1)C2	16.2%
O=c1c2ccccc2nc2n1C1(CCCCC1)Cc1ccccc1-2	0.0175%

Compound	inhibition
Cc1ccc(CSCCNC(=O)CN(c2ccc(F)cc2)S(C)(=O)=O)cc1	14.7%
COc1ccccc1Cn1c(=S)[nH]c2cc(C(=O)N3CCN(C)CC3)ccc2c1=O	30.1%
COc1ccc(-n2c(C)nn(CC3CC3)c2=O)cc1	5.05%
CCc1nc2cccnc2n1-c1ccc(C(=O)O)cc1	-14.6%
CC(C)n1cnc2c(Nc3cccc(Cl)c3)nc(N(CCO)CCCO)nc21	64.7% (active)
C/C(=N\NC(=O)CC(C)C)c1c(C(F)(F)F)[nH]n(-c2nc3ccccc3s2)c1=O	-51.5%
CCOc1cccc(OCCCOc2cccc3cccnc23)c1	5.95%
CCOc1cc2[nH]c(=S)n(Cc3ccc(C(=O)NCCOC)cc3)c(=O)c2cc1OCC	13.8%
OCCN1CCN(C(=S)c2ccc(-c3ccccc3)cc2)CC1	88% (active)
COc1ccc(/C=C2\SC(=S)N(CCCC(=O)NC3CCCC3)C2=O)cc1OC	83.7% (active)
CN(C)CCCN(C(=O)c1ccc(S(=O)(=O)N2CCCCCC2)cc1)c1nc2cc3c(cc2s1)OCCO3	-27.7%
Cc1cc(C)n(-c2ccc(C(=O)O)cc2[N+](=O)[O-])n1	-5.9%
COc1ccc(-c2nc(-c3ccccc3)no2)c(OC)c1	68.9% (active)
CN(CC(=O)NNC(=O)CNC(=O)c1ccccc1Cl)S(=O)(=O)c1ccc(Cl)cc1	-12.7%
CC(=O)Nc1ccc(NC(=O)CCCNC(=O)c2ccc(Cl)cc2)cc1	19.3%
C/C(=N\NC(=O)c1ccccc1F)c1ccccn1	83% (active)
Cc1nn(C)c(C)c1CN(C(=O)CCc1nnc(Cc2c[nH]c3ccccc23)o1)C(C)C	13.9%
CCC(C(=O)OC)n1cnc2c(oc3ccccc32)c1=O (stereo not given)	16.1%
COC(=O)Cc1csc(Nc2c(C)n(C)n(-c3ccccc3)c2=O)n1	14.1%
Cc1ccc(-c2cc(=O)c3ccc(Cl)cc3[nH]2)cc1	-19.2%
C=CCNC(=O)/C=C/c1ccc(C(C)C)cc1	-129%
C/C(=N\NC(=O)Cc1ccc(Cl)cc1)c1ccccn1	85.6% (active)

Compound	inhibition
O=C(O)CCn1c(SCc2cc(=O)n3ccccc3n2)nc2ccsc2c1=O	-7.14%
CCCc1cc(=O)[nH]c(SCC(=O)c2cc(C)n(CCC)c2C)n1	23.4%
Cc1ccc(Cl)cc1NC(=O)c1ccccn1	-44%
Oc1ccc2ccccc2c1N=Nc1nccs1	87.4% (active)
CC(C)[C@H](NC(=O)N1CCn2c1nc1ccccc12)C(=O)NC1CC1	-11.1%
CSCc1nnc(NC(=O)c2ccc(S(=O)(=O)N3CCCCC3C)cc2)o1 (stereo not given)	14.5%
COC(=O)c1cc(=O)n(-c2c(Cl)cc(C(F)(F)F)cc2Cl)[nH]1	29.3%
COc1ccc(/C=C/C(=O)Nc2ccc(C)cc2)cc1S(=O)(=O)N1CCOCC1	-60%
CCOC(=O)c1ccc(NC(=O)c2c(N)n(C)c(=O)[nH]c2=O)cc1	-15.4%
Cc1c(C(=O)N2CCCc3ccccc32)sc2nc(-c3ccccc3)cn12	-83.5%
COc1cccc(/C=C/c2ccc3ccccc3n2)c1OC(C)=O	83.1% (active)
COc1cc(SC)ccc1C(=O)Nc1cc(C)ccn1	-8.42%
CCC(=O)NC(Nc1nc2ccc(C)cc2s1)(C(=O)OC)C(F)(F)F (stereo not given)	13%
CCc1noc(C)c1C(=O)N1CCCC(N2CCN(c3ccc(F)cc3)CC2)C1 (stereo not given)	14.8%
O=C(CNCc1ccc(F)cc1)Nc1ccccc1-c1ccccc1	16.3%
CCCc1cc(=O)[nH]c(SCC(=O)c2c(N)n(CC(C)C)c(=O)n(C)c2=O)n1	88.3% (active)
Cn1c(Cc2cccs2)nnc1SCC(=O)Nc1ccccc1	11%
COc1cc(/C=N/N=C(\N)c2nonc2N)cc(OC)c1OC	-18.9%
Cc1c(Cl)c([N+](=O)[O-])nn1CCCC(=O)Nc1cc(Cl)ccc1Cl	12.6%
Cc1ccc2[nH]c(=O)c(CN(C)S(=O)(=O)c3cccc4nonc34)cc2c1	-5.89%
CCN(CC)S(=O)(=O)c1ccc(-c2cn3ccc(C)cc3n2)cc1	-169%
NS(=O)(=O)c1ccc(NC2=CC(c3ccc(F)cc3)N(c3ccc(S(N)(=O)=O)cc3)C2=O)cc1 (stereo not given)	15.1%

Compound	inhibition
CC(=O)c1ccc(S(=O)(=O)N2CCN(c3nc4c(C)c(C)ccc4cc3C#N)CC2)cc1	15.2%
CCOC(=O)c1c(C)[nH]c(C)c1S(=O)(=O)N(C)CC(=O)Nc1ccccc1C	23%
COc1ccc(C)c(Cn2c(-c3nonc3N)nc3ccccc32)c1	76.2% (active)
CCOCCCN(C)C1CCN(C(=O)c2oc3ccccc3c2NC(=O)COc2cccc(C)c2)CC1	45.5%
O=C(OCC(=O)c1cccs1)C1=COCCO1	-103%
Cc1csc(NC(=O)c2ccc(C)s2)n1	-174%
Cn1c(N)c(C(=O)COC(=O)c2ccccc2NCc2ccco2)c(=O)n(C)c1=O	6.96%
Cc1ccc(C2CC(=O)NC(SCC(=O)OCc3ccccc3)=C2C#N)o1 (stereo not given)	-11.5%
CCCCN(C)CCC(=O)Nc1ccc(Cl)cc1	-18.3%
CC(C)n1c(CN2CCN(Cc3ccccc3)CC2)nc2ccccc21	9.23%
CN1c2ccc(C=O)c3c(C=O)ccc(c23)N(C)C1(C)C	67% (active)
COc1ccc(C2CC(=O)Nc3cc(C)c(C)cc32)c(OC)c1OC (stereo not given)	22.4%
CCCC1=Nc2cc(C(=O)NCc3ccco3)ccc2Sc2ccccc21	87.6% (active)
Cc1cc(C)n(-c2c(F)c(F)c(COC(=O)c3ccccc3)c(F)c2F)n1	6.91%
O=C(CNC(=O)Cc1ccccc1)NCC(=O)OCC(=O)c1ccccc1Cl	-27.1%
Cc1oc2c(c1C(=O)N1CCOCC1)C(=O)c1ccccc1C2=O	101% (active)
Cc1ccccc1/[N+]([O-])=C/c1ccncc1	5.11%
CCN(C(=O)c1cc([N+](=O)[O-])ccc1NCc1cccnc1)c1ccccc1	14.1%
Nc1nonc1-c1nc2ccccc2n1Cc1ccc(F)cc1	49%
